Where “and” joins values, the source holds several entries; their conditions need not be identical. Identical values can stand only once. Inconclusive results are not listed. A call without a number means that no potency is given here. Calls of active or inactive are those of the source. Unless noted, calls follow the shape of the dose curve; as a rule, active = well fitted curve in the direction sought with a large enough effect; inconclusive = small, poorly fitted or top-dose-only effect, or another doubt; inactive = no such curve, though single readings can be large; an effect the other way counts as inactive or inconclusive.
How the values were obtained:
[1] = target: Alpha-galactosidase A (Homo sapiens) (UniProt P06280); assay: Counterscreen for Glucocerebrosidase Inhibitors: qHTS Assay for Human alpha-Galactosidase at pH 4.5 (AID 992)
Summary of the method: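 Fluorogenic 1536-well qHTS at pH 4.5 (citrate, Tween-20): 2 nM enzyme, 80 uM 4-MU-alpha-galactoside, 20 min room temperature, NaOH/glycine stop. Titration 0.7 nM to 77 uM, data normalized to no-enzyme and full-activity controls, Hill-fitted AC50.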

[2] = target: alpha-glucosidase (Oryza sativa, rice) (UniProt Q653V4); assay: Counterscreen for Glucocerebrosidase Inhibitors: qHTS Assay for Rice alpha-Glucosidase at pH 5.0 (AID 997)
Summary of the method: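 Endpoint fluorogenic assay at pH 5.0: compounds (0.7 nM to 77 uM) titrated against 4 nM rice enzyme and 400 uM 4-MU-alpha-glucoside for 20 min at room temperature; NaOH/glycine stop, read ex 365/em 440 nm, Hill-fitted AC50.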

[3] = target: Alpha-galactosidase (Coffea arabica) (UniProt Q42656); assay: Counterscreen for Glucocerebrosidase Inhibitors: qHTS Assay for Coffee Bean alpha-Galactosidase at pH 5.9 (AID 998)
Summary of the method: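 In 50 mM citric acid pH 5.9 with 0.005% Tween-20, coffee bean enzyme hydrolyses 80 uM 4-MU alpha-D-galactopyranoside over 20 min at RT. Activity is normalized to controls; AC50 comes from Hill-modelled concentration-response data.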

[4] = Validation of Assay for Modulators of Lamin A Splicing (AID 1459; active = well fitted curve in the direction sought with a large enough effect in the signal ratio; the % refers to the signal ratio;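 also: cells exposed to compound for two days before reading; ratio rise marks activators and ratio drop marks inhibitors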)
Summary of the method: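 Splicing correction is reported by an EGFP-containing lamin A minigene in stably transfected S3 HeLa cells, while DsRed2 controls for viability and nonspecific signal. Cells are exposed to compounds for 48 hrs before the GFP over RFP ratio is taken.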

[5] = qHTS Assay for Lipid Storage Modulators (AID 1519; calls by dose curve); settings: Drosophila S3 cells, BODIPY lipid droplet/cell ratio, laser cytometry, cells loaded with oleic acid
Summary of the method: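 Cells seeded at 5,000 per well were treated with compounds over a concentration series and loaded with oleic acid (400 uM, as added). Lipid droplet fluorescence (488 nm excitation, 500-530 nm channel) was read by laser-scanning cytometry and normalized to 20 uM Triacsin C.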

[6] = target: DNA repair nuclease/redox regulator APEX1 (Homo sapiens) (UniProt P27695); assay: qHTS Validation Assay for Inhibitors of the Human Apurinic/apyrimidinic Endonuclease 1 (APE1) (AID 1705; also: potency is read from the fitted curve at half-maximal effect;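 as to activity change, negative = inhibition: TAMRA fluorescence gain over two minutes as APE1 cuts a quenched THF abasic duplex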)
Summary of the method: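 Endonuclease activity of human APE1 is followed as dequenching when the enzyme incises a tetrahydrofuran abasic site in a short duplex labelled 5'-TAMRA/3'-BHQ-2 (50 nM final), after 15 min enzyme–compound preincubation at room temperature.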

[7] = Counterscreen for APE1 Inhibitors: Fluorescent Dye Displacement Validation Assay (AID 1707); also: potency is read from the fitted curve at half-maximal effect
Summary of the method: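 Counterscreen flags promiscuous DNA binders: compounds displacing ThO from duplex DNA (abasic THF site, 50 nM) reduce 540 nm emission (480 nm excitation). ThO 250 nM final; Tris-HCl pH 7.5 with NaCl, MgCl2 and Tween-20.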

[8] = target: Endonuclease 4 (Escherichia coli (strain K12)) (UniProt P0A6C1); assay: Counterscreen for APE1 Inhibitors: qHTS Validation Assay for Inhibitors of Endonuclease IV (AID 1708)
Summary of the method: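 Enzyme (2 nM) + compound, 15 min RT; add 50 nM TAMRA/BHQ-2 THF-site dsDNA; kinetic read ex525/em598, 3 reads/60 s; activity = read 3 − read 1. Buffer Tris pH 7.5, 50 mM NaCl, 2 mM MgCl2, DTT, Tween-20.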

[9] = measured here: cell count channel max response
[10] = measured here: lipid channel max response

Alpha-galactosidase A (Homo sapiens), sequence (P06280 whole entry, looked up): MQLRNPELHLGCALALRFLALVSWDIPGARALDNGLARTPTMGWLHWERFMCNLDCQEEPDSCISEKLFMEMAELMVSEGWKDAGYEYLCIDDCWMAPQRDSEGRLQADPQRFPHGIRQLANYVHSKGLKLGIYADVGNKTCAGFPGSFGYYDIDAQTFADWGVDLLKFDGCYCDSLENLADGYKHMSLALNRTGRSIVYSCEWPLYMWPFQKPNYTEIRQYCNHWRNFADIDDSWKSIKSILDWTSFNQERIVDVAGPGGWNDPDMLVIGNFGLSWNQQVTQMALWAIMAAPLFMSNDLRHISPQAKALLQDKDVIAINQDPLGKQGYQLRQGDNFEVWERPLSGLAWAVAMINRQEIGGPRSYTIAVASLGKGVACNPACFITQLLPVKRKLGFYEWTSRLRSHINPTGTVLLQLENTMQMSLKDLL
Alpha-galactosidase (Coffea arabica), sequence (Q42656 whole entry, looked up): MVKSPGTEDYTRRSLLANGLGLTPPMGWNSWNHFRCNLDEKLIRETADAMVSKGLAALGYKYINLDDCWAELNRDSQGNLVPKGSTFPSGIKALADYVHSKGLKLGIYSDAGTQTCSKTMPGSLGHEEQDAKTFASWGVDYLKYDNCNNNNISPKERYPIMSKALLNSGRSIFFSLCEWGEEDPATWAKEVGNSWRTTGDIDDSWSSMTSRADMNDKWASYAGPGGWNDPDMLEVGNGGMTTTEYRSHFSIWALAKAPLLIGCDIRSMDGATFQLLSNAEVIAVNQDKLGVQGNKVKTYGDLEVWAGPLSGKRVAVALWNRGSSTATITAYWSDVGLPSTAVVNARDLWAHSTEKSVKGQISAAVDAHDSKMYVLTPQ
DNA repair nuclease/redox regulator APEX1 (Homo sapiens), sequence (P27695 whole entry, looked up): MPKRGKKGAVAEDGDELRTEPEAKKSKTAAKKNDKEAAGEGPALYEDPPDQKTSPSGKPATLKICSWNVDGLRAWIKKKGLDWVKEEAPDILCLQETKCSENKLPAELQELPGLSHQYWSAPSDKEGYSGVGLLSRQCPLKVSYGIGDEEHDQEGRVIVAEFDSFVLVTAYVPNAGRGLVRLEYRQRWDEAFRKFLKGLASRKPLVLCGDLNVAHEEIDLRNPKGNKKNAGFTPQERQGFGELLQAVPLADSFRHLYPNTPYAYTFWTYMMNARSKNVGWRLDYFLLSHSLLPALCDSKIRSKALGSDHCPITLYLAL

SMILES	outcome [1]	outcome [2]	outcome [3]	outcome [4]	activity change, negative = inhibition ([5]; at 57.5 µM (top of the series))	max response [5, 9]	max response [5, 10]	Potency [6]	Potency [7]	Potency [8]	activity change, negative = inhibition ([5]; at 25.7 µM (top of the series))
C[N+](C)(C)CC#CCOC(=O)Nc1cccc(Cl)c1	inactive	inactive	inactive	inactive	-0.494% (inactive)	-7.08%	-8.94%	inactive	inactive	–	–
NC(Cc1cc(O)c(O)cc1O)C(=O)O (configuration not stated)	–	–	–	inactive	–	–	–	0.112 µM (active)	7.94 µM (active)	–	–
CC(N)Cc1c[nH]c2ccc(OCc3cccs3)cc12 (configuration not stated)	–	–	–	inactive	-0.884% (inactive)	-45.6%	-46.5%	inactive	inactive	–	–
CC12NC(Cc3ccccc31)c1ccccc12 (configuration not stated)	–	–	–	inactive	-2.09% (inactive)	1.93%	-0.147%	inactive	inactive	inactive	–
NC(N)=NOCC[C@H](N)C(=O)O	inactive	inactive	inactive	inactive	-0.661% (inactive) and -1.31% (inactive)	-2.62% and 0.126% and 38.5%	-6.68% and -0.879% and 37%	inactive	inactive	inactive	-2.42% (inactive)
C=CCN1C[C@@H](C)N([C@H](c2ccc(C(=O)N(CC)CC)cc2)c2cccc(OC)c2)C[C@@H]1C	–	–	–	inactive	2.23% (inactive)	-2.68%	0%	inactive	inactive	inactive	–
COc1ccc2[nH]c3c(c2c1)CCNC3	inactive	inactive	inactive	inactive	-0.655% (inactive)	-42.9%	-46.2%	–	inactive	inactive	–
Clc1ccc(N2CC3CCC(C2)N3)nn1	–	–	–	inactive	–	–	–	inactive	inactive	inactive	–
COc1ccc2c(c1)C13CCCCC1C(C2)N(C)CC3 (configuration not stated)	–	–	–	inactive	–	–	–	inactive	inactive	inactive	–
CCN(CC)c1ncnc2c1ncn2[C@@H]1O[C@H](COP(=O)(O)OP(=O)(O)C(Br)(Br)P(=O)(O)O)[C@@H](O)[C@H]1O	–	–	–	inactive	–	–	–	inactive	inactive	inactive	–
N[C@@H](CCl)C(=O)O	–	–	–	inactive	–	–	–	inactive	inactive	inactive	–
CCCn1c(=O)c2[nH]c(C3CCCC3)nc2n(CCCOC(=O)c2ccc(S(=O)(=O)F)cc2)c1=O	inactive	inactive	inactive	inactive	–	–	–	–	inactive	inactive	–
Cc1sc2ccccc2c1CC1=NCCN1	inactive	inactive	inactive	inactive	–	–	–	–	inactive	inactive	–
CC(=O)NBr	inactive	inactive	inactive	inactive	–	–	–	inactive	inactive	inactive	–

Reference: PubChem BioAssay (NCATS)
